Rows were chosen to be rich in hits. Some 9.3% of all compounds tested hit in one or more screens of this group.
Sm TGR block: blocks Schistosoma mansoni thioredoxin glutathione reductase; purified TGR, DTNB reduction, TNB absorbance 405 nm; Potency, µM (top dose mostly 114 µM), most hits filed as inhibitors; 3% of 360,000 active; AID 485364; also: nearly all actives have a fitted effect of over 60% in size
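First, TGR (20 nM dispensed) and NADPH were mixed with compound. Second, a 15 min room-temperature incubation followed. Third, further NADPH and then DTNB were added to start the reaction. Finally, TNB absorbance was monitored kinetically.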
VACV mCherry inh: inhibitors of vaccinia virus infection (mCherry reporter signal); Potency, µM (top dose mostly 36.5 µM), hits mostly inhibitors; 0.63% of 310,000 active; Vaccinia virus mCherry reporter infection, fluorescence; calls by dose curve; tested in A549 cells; also: nearly all actives have a fitted effect of over 35% in size
VACV Venus inh: inhibitors of vaccinia virus (Venus reporter) | Vaccinia virus Venus reporter expression, fluorescence | Potency, µM (doses to about 36.5 µM), usual class: inhibitors | 0.46% of 330,000 active | AID 720580; calls by dose curve; tested in A549 cells; also: nearly all actives have a fitted effect of over 30% in size
FMDV antiviral: antivirals against foot and mouth disease virus; FMDV antiviral cell-based qHTS; Potency, µM (series often up to 57.9 µM), hits mostly inhibitors; 1.2% of 410,000 active; AID 1159524; calls by dose curve; tested in HEK293T cells; also: read-out not given here; nearly all actives have a fitted effect of over 45% in size
HCV inh: inhibitors of hepatitis C virus infection | Huh7.5.1 HCVcc-Cre infection, luciferase reporter, 44 h | Potency, µM (doses to about 41.8 µM), most hits filed as inhibitors | 3.4% of 340,000 active | AID 651820
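Compounds are dispensed onto cells plated 4 h earlier at 1,000 per well, with HCVcc-Cre virus (about 0.5 moi) added next. Following 44 h of culture, luminescent signal is measured for 15 sec after 15 min with substrate at room temperature.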
HCMV antiviral: human cytomegalovirus inhibition; HFF cells, HCMV-luciferase reporter, 72 h; active compounds read low; activity change, negative = inhibition, % at 57.5 µM; 4.5% of 410,000 active; AID 1259415; in the data active = activity change below about -60%; inconclusive = no clear call, values can overlap the other calls; inactive = above about -39%
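Compounds were evaluated in HFFs infected with an HCMV luciferase reporter virus (MOI 1 PFU/cell). Luciferase in lysates collected 72 h post infection served as the replication measure.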
Each line names hits and unclear results; the compound was inactive in the other large screens. Unless noted, calls follow the shape of the dose curve; as a rule, active = well fitted curve in the direction sought with a large enough effect; inconclusive = small, poorly fitted or top-dose-only effect, or another doubt; inactive = no such curve, though single readings can be large; an effect the other way counts as inactive or inconclusive.

Cc1cc[n+](C(C)C(=O)c2ccc(-c3ccccc3)cc2)cc1 (configuration not stated)	FMDV antiviral inconclusive, HCV inh inconclusive, HCMV antiviral -102
Cn1nc(-c2ccc(N3CCOCC3)c(NS(=O)(=O)c3ccccc3)c2)c2ccccc2c1=O	Sm TGR block inconclusive
CN1C2CCC1CC(OC(=O)c1cc(Cl)cc(Cl)c1)C2 (configuration not stated)	FMDV antiviral inconclusive, HCV inh 14µM (no result: VACV mCherry inh)
O=C(N/N=C/c1ccco1)c1cccc(N2CCCC2=O)c1	none
O=C(CSc1ncnc2[nH]ncc12)Nc1nc(-c2ccc(F)c(F)c2)cs1	FMDV antiviral 14µM, HCV inh inconclusive, HCMV antiviral -90 (no result: VACV mCherry inh, VACV Venus inh)
O=S(=O)(NCCN1CCN(S(=O)(=O)c2ccccc2F)CC1)c1ccccc1F	none (no result: Sm TGR block)
COc1ccc(/C=C/c2ccccc2)cc1[C@H]1[C@@H]2C=CCC[C@@]2(C)C(=O)N1Cc1ccccc1	Sm TGR block 28µM
Cc1ccc2cccc(NS(=O)(=O)c3ccccc3)c2n1	FMDV antiviral inconclusive, HCMV antiviral -80
CC(=O)c1ccc(C(=O)N2CCC(CO)(Cc3cccc(C(F)(F)F)c3)CC2)cc1	HCV inh inconclusive, HCMV antiviral -75
CCc1nnc(NC(=O)c2ccc(S(=O)(=O)N3CCc4ccccc4C3)cc2)s1	none
O=C(c1ccc(C(F)(F)F)cc1)n1ccc(-c2cccs2)n1	none
COCCNC(=O)C1(C)CCN(C(=O)c2cc(-c3cccs3)oc2C)C1 (configuration not stated)	none (no result: Sm TGR block, VACV mCherry inh, VACV Venus inh, FMDV antiviral, HCV inh)
O=S(=O)(/N=C(\Sc1ccccc1)c1ccccc1)c1ccc(Cl)cc1	none (no result: VACV mCherry inh, VACV Venus inh)
O=C(Nc1cccc(C(=O)O)c1)/C(=C\c1ccco1)NC(=O)c1ccc(Br)o1	Sm TGR block 50µM, FMDV antiviral inconclusive
CC1CCCC(NC(=O)CSc2ccc(F)cc2)C1C (configuration not stated)	none (no result: VACV mCherry inh, VACV Venus inh)
CC(C)C(=O)N1c2ncnn2C2(CCCCC2)[C@@H]2CCCC[C@@H]21	HCMV antiviral -111 (no result: HCV inh)
COc1ccc(-c2c(C(=O)c3ccccc3)[nH]c(N)c2C(=O)NCc2ccccc2)cc1OC	none (no result: Sm TGR block, HCV inh)
O=C(C[C@H]1C(=O)N(c2ccccc2)C[C@@H]1Cc1ccccc1)Nc1ccc(Br)cc1	none (no result: Sm TGR block, HCV inh)
O=C1CC(c2ccccc2)c2cc(O)ccc2O1 (configuration not stated)	Sm TGR block 22µM (no result: FMDV antiviral)
CN1C(=O)/C(=C/c2ccc(C(F)(F)F)cc2)Sc2ccc(C(=O)N3CCN(c4ccccn4)CC3)cc21	HCV inh 14µM, HCMV antiviral inconclusive
CNC(=O)CN1C(=O)COc2ccc(S(=O)(=O)N3CCCCCC3)cc21	none
OC(CNC1CCCCC1)COCCOc1ccc(Br)cc1 (configuration not stated)	FMDV antiviral inconclusive, HCV inh 7.9µM
COc1ccc(C)cc1NS(=O)(=O)c1ccc2c(c1)NC(=O)C(C)S2 (configuration not stated)	HCMV antiviral -77 (no result: VACV mCherry inh, VACV Venus inh)
CC1CN(C(=O)c2ccc(COc3ccc4ccccc4c3)o2)CC(C)O1 (configuration not stated)	Sm TGR block 31.6µM (no result: VACV mCherry inh, VACV Venus inh)
CN(C(=O)C1CCCO1)C1CCS(=O)(=O)C1 (configuration not stated)	none
CC1CCc2c(N3CCC(O)CC3)c(F)cc3c(=O)c(C(=O)O)cn1c23 (configuration not stated)	none
CC1(C(=O)NS(=O)(=O)c2cccs2)CCN1C(=O)Cc1ccccc1 (configuration not stated)	none (no result: Sm TGR block, HCV inh)
Cc1cc(Br)ccc1NC(=O)c1sc2nc3n(c(=O)c2c1C)CCCC3	Sm TGR block 22µM (no result: HCV inh)
CC(=O)Nc1cccc2c1Cc1cc([N+](=O)[O-])ccc1-2	HCMV antiviral -98 (no result: Sm TGR block)
CC(=O)N1C(=O)/C(=C2\SC(=S)N(NS(=O)(=O)c3ccc(C)cc3)C2=O)c2ccccc21	Sm TGR block 2.5µM (no result: VACV mCherry inh, VACV Venus inh)
CCCCn1c(N)c(N(CCOC)C(=O)C2CCN(C(=O)c3ccccc3C)CC2)c(=O)[nH]c1=O	none
COc1ccccc1NC(=O)N1CCCC1C(=O)NCc1ccccc1F (configuration not stated)	none (no result: VACV mCherry inh, VACV Venus inh)
Cn1c(SCC(=O)Nc2ccc(F)cc2)nc2c(c1=O)SCC2	HCV inh inconclusive
Cc1ccc2[nH]c(=O)c(C(c3nnnn3CC3CCCO3)N3CCc4ccccc4C3)cc2c1 (configuration not stated)	Sm TGR block 25µM (no result: VACV mCherry inh, VACV Venus inh)
COc1ccc(CNC2CCCCC2C)c(OC)c1 (configuration not stated)	HCV inh inconclusive (no result: VACV mCherry inh, VACV Venus inh)
O=C(Nc1ccc(N2CCOCC2)cc1)c1cnsn1	FMDV antiviral 28µM, HCMV antiviral -73
COc1ccc(C(=O)Oc2ccc(F)cc2C(=O)/C=C/c2ccc(OC)c(OC)c2)cc1	FMDV antiviral 40µM, HCMV antiviral inconclusive
COc1ccc(CNC(=O)C2(c3cccs3)CCOCC2)cc1	none (no result: HCV inh)
CCCCCCCCNS(=O)(=O)CCNCCCC	VACV mCherry inh inconclusive (no result: Sm TGR block)
COc1cccc(NC(=S)NCc2cccnc2)c1	Sm TGR block 45µM
CCOCCCNC(=O)c1cc(=O)n(Cc2cccc(C)c2)c2ccccc12	HCMV antiviral -62
O=C(CCN1CCN(c2ccccc2)CC1)NNC(=O)Cc1c(F)cccc1Cl	HCV inh inconclusive
C=CCN(c1ccccc1)S(=O)(=O)c1cccc(C(=O)NCC(c2ccc(OC)cc2)N2CCCCC2)c1 (configuration not stated)	VACV mCherry inh inconclusive, VACV Venus inh inconclusive, HCV inh 6.3µM
Cc1ccc(N(CC(=O)NC2CCCCC2)C(=O)c2ccc(C)s2)cc1	HCV inh inconclusive, HCMV antiviral -63 (no result: FMDV antiviral)
O=C(N/N=C/c1ccco1)c1cccc(N2Cc3ccccc3C2)c1	Sm TGR block 3.5µM
CN(CC(=O)Nc1ccc(Cl)cc1)CC(=O)Nc1sc2c(c1C(N)=O)CCC2	FMDV antiviral inconclusive (no result: Sm TGR block, HCV inh)
Cc1ccc(NC(=O)CC2Nc3cccc4cccc(c34)NC2=O)cc1 (configuration not stated)	Sm TGR block 39.8µM (no result: HCV inh)
c1cncc(-c2nc3ccccc3[nH]2)c1	none
O=C(CC1CS(=O)(=O)CC1CC(=O)Nc1ccc2c(c1)OCCO2)Nc1ccc2c(c1)OCCO2 (configuration not stated)	FMDV antiviral inconclusive, HCMV antiviral -80.7 (no result: VACV mCherry inh, VACV Venus inh)
COCCN(C(=O)CSc1nc2nc(C)cc(C)n2n1)c1c(N)n(Cc2ccccc2)c(=O)[nH]c1=O	none
COc1ccc(-n2nc3c(c2NC(=O)c2ccco2)CS(=O)(=O)C3)cc1	Sm TGR block 45µM

Screening data (PubChem)
